Reference: the supplement of paper PMC10849652
About 7,900 targets were measured; listed, in parts, are those with a hit and a random draw of the rest. About 0.6% of all pairs of compound and target were hits.

Legend:
Assay in all cases: log2 fold change, soluble protein after heating vs DMSO (PISA); higher = thermal stabilisation; K562 cells, 10 uM, 30 min; active = over 0.2 and 3.5 SD of the protein, either way, in both replicates (recomputed)
[1] = compound: Cc1ccc(NC(=O)c2ccc(CN3CC[C@H](N(C)C)C3)c(C(F)(F)F)c2)cc1Nc1nccc(-c2cncnc2)n1 [bafetinib]
Outline: (§1)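 Values are thermal stability changes relative to control samples and are taken from duplicates. They are stated as log2 fold changes. Before quantification by TMTpro 16plex LC-MS/MS with equalised channel sums, K562 cells at 2×10^6 cells/mL were treated with 10 μM compound for 30 min, heated in aliquots for 3 min across 48°C-58°C, pooled, extracted in PBS with 0.5% NP-40 at 4°C, and centrifuged at 21,000xg for 90 min to give the soluble supernatant.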

[2] = compound: Cc1cccc(CC(=O)N2CCc3c2ccc(-c2cn(C)c4ncnc(N)c24)c3F)n1
Outline: as §1

[3] = compound: Cc1cn(-c2cc(NC(=O)c3ccc(C)c(Nc4nccc(-c5cccnc5)n4)c3)cc(C(F)(F)F)c2)cn1 [nilotinib]
Outline: as §1

[4] = compound: Cc1nc(Nc2n[nH]c3c2CN(C(=O)N[C@H](CN(C)C)c2ccccc2)C3(C)C)c2sccc2n1
Outline: as §1

[5] = compound: Cc1nc(Nc2ncc(C(=O)Nc3c(C)cccc3Cl)s2)cc(N2CCN(CCO)CC2)n1 [dasatinib]
Outline: as §1

[6] = compound: Cc1ncc(-c2ccnc(Nc3ccc(S(C)(=O)=O)cc3)n2)n1C(C)C
Outline: as §1

[7] = compound: Cn1cc(-c2ccc3c(c2)CCN3C(=O)Cc2cccc(C(F)(F)F)c2)c2c(N)ncnc21
Outline: as §1

[8] = compound: Cn1cc(-c2ccc3nnc(C(F)(F)c4ccc5ncccc5c4)n3n2)cn1
Outline: as §1

[9] = compound: Cn1cncc1[C@@](N)(c1ccc(Cl)cc1)c1ccc2c(c1)c(-c1cccc(Cl)c1)cc(=O)n2C [tipifarnib]
Outline: as §1

[10] = compound: FC(F)(F)c1ccc(/C=C/c2nc(COc3ccc(CCCCn4ccnn4)cc3)co2)cc1 [mubritinib]
Outline: as §1

Measured: log2 fold change

MGST3 (UniProt O14880)
inactive: [1] -0.085 | [2] -0.002 | [3] 0.01 | [4] 0.012 | [5] 0.069 | [6] -0.056 | [7] 0.004 | [8] -0.026 | [9] 0.019 | [10] -0.094

MDN1 (UniProt Q9NU22)
inactive: [1] -0.094 | [2] 0 | [3] -0.15 | [4] -0.195 | [5] -0.245 | [6] -0.089 | [7] 0.02 | [8] 0.011 | [9] -0.052 | [10] -0.089

MIEF1 (UniProt Q9NQG6)
inactive: [1] -0.133 | [2] 0.006 | [3] 0.022 | [4] -0.04 | [5] -0.028 | [6] 0.145 | [7] 0.09 | [8] 0.064 | [9] -0.039 | [10] -0.029

METTL18 (UniProt O95568)
UniProt O95568, sequence (O95568 whole entry, looked up): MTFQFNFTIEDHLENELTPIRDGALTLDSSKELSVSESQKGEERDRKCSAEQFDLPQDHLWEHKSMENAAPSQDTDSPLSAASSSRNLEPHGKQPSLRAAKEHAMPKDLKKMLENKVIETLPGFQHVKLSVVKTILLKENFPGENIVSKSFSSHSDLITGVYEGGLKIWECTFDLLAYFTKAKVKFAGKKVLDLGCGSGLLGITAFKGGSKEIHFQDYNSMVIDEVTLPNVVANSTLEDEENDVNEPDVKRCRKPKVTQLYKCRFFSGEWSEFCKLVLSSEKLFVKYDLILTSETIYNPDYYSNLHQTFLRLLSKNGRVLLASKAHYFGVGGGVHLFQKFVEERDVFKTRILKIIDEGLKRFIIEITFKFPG
inactive: [1] -0.091 | [2] -0.049 | [3] -0.092 | [4] 0.028 | [5] 0.054 | [6] -0.023 | [7] -0.022 | [8] -0.087 | [9] 0.019 | [10] 0.036

KHDC4 (UniProt Q7Z7F0)
inactive: [1] -0.051 | [2] 0.057 | [3] 0.063 | [4] -0.054 | [5] -0.009 | [6] -0.053 | [7] -0.006 | [8] -0.053 | [9] -0.133 | [10] 0.004

MFF (UniProt Q9GZY8)
inactive: [1] -0.065 | [2] -0.049 | [3] -0.057 | [4] -0.073 | [5] 0.014 | [6] -0.017 | [7] -0.011 | [8] -0.05 | [9] 0.073 | [10] 0.035

MAP3K20 (UniProt Q9NYL2)
UniProt Q9NYL2, sequence (Q9NYL2 whole entry, looked up): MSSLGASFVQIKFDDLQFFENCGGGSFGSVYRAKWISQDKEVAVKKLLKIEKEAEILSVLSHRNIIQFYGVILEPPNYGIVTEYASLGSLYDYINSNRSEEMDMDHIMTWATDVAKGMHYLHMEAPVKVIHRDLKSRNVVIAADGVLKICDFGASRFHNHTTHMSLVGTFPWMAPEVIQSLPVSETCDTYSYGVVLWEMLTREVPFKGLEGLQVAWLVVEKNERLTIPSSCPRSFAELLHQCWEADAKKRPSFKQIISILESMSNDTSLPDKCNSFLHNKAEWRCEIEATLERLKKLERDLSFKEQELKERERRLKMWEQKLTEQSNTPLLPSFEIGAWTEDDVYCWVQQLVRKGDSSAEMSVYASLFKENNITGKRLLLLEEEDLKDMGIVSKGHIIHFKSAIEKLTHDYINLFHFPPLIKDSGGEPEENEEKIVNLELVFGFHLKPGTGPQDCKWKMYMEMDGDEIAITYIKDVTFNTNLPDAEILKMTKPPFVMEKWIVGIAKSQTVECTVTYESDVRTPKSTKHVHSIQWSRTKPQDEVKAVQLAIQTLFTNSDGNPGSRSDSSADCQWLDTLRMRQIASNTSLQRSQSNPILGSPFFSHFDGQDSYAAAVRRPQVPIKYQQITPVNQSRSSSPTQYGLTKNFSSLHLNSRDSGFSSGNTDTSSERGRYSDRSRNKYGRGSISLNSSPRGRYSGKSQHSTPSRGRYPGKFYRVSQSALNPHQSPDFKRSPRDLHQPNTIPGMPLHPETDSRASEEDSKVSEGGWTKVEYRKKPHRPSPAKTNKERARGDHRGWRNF
active: [1] -0.246 | [5] -0.712
inactive: [2] 0.039 | [3] -0.216 | [4] 0.057 | [6] -0.079 | [7] -0.065 | [8] -0.019 | [9] -0.013 | [10] -0.041

MAPKAPK3 (UniProt Q16644)
UniProt Q16644, sequence (Q16644 whole entry, looked up): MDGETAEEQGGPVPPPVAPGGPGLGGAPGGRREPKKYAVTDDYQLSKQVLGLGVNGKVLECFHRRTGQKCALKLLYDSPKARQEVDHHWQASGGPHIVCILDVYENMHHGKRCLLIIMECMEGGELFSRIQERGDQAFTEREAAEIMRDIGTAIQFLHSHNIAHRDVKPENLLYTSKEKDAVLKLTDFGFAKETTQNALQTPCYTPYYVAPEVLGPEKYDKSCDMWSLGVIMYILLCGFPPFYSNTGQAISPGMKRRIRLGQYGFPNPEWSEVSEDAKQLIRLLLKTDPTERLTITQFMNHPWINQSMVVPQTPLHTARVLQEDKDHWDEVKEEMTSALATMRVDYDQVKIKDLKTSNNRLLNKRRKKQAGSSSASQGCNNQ
inactive: [1] 0.258 | [2] 0 | [3] 0.281 | [4] -0.03 | [5] 0.002 | [6] -0.032 | [7] -0.005 | [8] 0 | [9] -0.048 | [10] -0.04

LTV1 (UniProt Q96GA3)
inactive: [1] 0.137 | [2] -0.039 | [3] -0.047 | [4] 0.137 | [5] 0.025 | [6] 0.009 | [7] -0.112 | [8] -0.09 | [9] 0.064 | [10] 0.042

KRAS isoform 2 (UniProt P01116)
UniProt P01116, sequence (P01116 whole entry, looked up): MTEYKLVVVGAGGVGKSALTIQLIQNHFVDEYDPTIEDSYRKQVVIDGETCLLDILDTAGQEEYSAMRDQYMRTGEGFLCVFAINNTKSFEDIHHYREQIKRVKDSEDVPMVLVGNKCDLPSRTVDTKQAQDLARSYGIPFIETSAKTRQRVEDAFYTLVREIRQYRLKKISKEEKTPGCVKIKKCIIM
inactive: [1] 0.008 | [2] -0.115 | [3] -0.123 | [4] 0.074 | [5] -0.018 | [6] -0.041 | [7] 0.064 | [8] -0.08 | [9] 0.087 | [10] 0.041

LSS (UniProt P48449)
inactive: [1] 0.393 | [2] 0 | [3] -0.046 | [4] 0.047 | [5] 0 | [6] 0.013 | [7] 0.145 | [8] 0 | [9] -0.039 | [10] 0.193

INTS7 (UniProt Q9NVH2)
inactive: [1] 0.02 | [2] 0.033 | [3] -0.054 | [4] -0.025 | [5] -0.109 | [6] 0.114 | [7] -0.021 | [8] 0.017 | [9] -0.132 | [10] -0.123

KDM1A isoform 2 (UniProt O60341)
inactive: [1] 0.007 | [2] 0.014 | [3] -0.078 | [4] -0.059 | [5] -0.07 | [6] -0.001 | [7] -0.002 | [8] -0.011 | [9] -0.108 | [10] 0.095

KHDRBS1 (UniProt Q07666)
inactive: [1] 0.041 | [2] 0.007 | [3] 0.035 | [4] 0.02 | [5] 0.012 | [6] 0.07 | [7] 0.025 | [8] -0.024 | [9] 0.017 | [10] 0.021

MDC1 (UniProt Q14676)
inactive: [1] -0.1 | [2] -0.269 | [3] 0.037 | [4] 0.02 | [5] 0.398 | [6] -0.191 | [7] -0.031 | [8] -0.043 | [9] 0.058 | [10] -0.038

LARP1 (UniProt Q6PKG0)
inactive: [1] 0.049 | [2] 0.024 | [3] -0.063 | [4] -0.014 | [5] 0.014 | [6] -0.028 | [7] -0.067 | [8] -0.043 | [9] 0.047 | [10] -0.011

KPNA4 (UniProt O00629)
UniProt O00629, sequence (O00629 whole entry, looked up): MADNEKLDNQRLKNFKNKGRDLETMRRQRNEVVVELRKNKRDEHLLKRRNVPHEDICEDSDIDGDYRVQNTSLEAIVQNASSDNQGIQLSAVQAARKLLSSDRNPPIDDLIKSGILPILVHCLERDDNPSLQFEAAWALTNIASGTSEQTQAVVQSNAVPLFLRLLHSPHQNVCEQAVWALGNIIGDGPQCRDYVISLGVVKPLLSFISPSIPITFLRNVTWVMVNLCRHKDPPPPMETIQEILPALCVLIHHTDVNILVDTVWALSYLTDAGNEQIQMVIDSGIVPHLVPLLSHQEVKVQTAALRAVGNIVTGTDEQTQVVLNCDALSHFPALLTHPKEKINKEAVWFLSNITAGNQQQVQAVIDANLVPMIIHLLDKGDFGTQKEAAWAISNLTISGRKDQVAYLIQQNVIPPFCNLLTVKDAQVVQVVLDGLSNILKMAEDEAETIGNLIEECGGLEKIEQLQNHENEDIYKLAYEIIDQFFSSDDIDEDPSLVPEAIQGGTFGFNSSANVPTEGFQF
inactive: [1] -0.111 | [2] 0.021 | [3] 0.04 | [4] -0.155 | [5] -0.017 | [6] -0.033 | [7] 0.021 | [8] 0.032 | [9] -0.004 | [10] 0.093

MED1 (UniProt Q15648)
active: [6] -0.217
inactive: [1] 0.016 | [2] -0.018 | [3] 0.057 | [4] 0 | [5] 0.037 | [7] -0.064 | [8] -0.089 | [9] 0.069 | [10] 0.004

L2HGDH (UniProt Q9H9P8)
inactive: [1] -0.089 | [2] -0.037 | [3] 0.06 | [4] 0.002 | [5] -0.046 | [6] -0.002 | [7] 0.077 | [8] 0.053 | [9] 0.021 | [10] 0.061

MED25 isoform 3 (UniProt Q71SY5)
inactive: [1] 0.09 | [2] 0.217 | [3] -0.013 | [4] 0.003 | [5] -0.049 | [6] -0.09 | [7] -0.071 | [8] 0.076 | [9] 0.054 | [10] -0.308

LAMP2 (UniProt P13473)
UniProt P13473, sequence (P13473 whole entry, looked up): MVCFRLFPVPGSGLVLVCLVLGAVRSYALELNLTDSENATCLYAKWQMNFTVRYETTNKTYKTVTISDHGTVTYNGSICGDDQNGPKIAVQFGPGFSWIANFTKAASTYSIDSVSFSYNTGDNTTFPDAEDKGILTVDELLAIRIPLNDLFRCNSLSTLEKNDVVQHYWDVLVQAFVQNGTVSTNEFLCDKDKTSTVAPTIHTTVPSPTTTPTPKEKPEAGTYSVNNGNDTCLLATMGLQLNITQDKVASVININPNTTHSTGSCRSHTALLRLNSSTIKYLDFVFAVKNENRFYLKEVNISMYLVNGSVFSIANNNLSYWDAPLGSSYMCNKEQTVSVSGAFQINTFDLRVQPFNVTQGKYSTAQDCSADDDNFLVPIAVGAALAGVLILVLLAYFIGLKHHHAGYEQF
inactive: [1] -0.124 | [2] -0.051 | [3] 0.002 | [4] -0.014 | [5] 0.017 | [6] 0.014 | [7] 0.048 | [8] 0.035 | [9] 0.14 | [10] 0.017

ILF2 (UniProt Q12905)
inactive: [1] 0.093 | [2] -0.012 | [3] -0.011 | [4] 0.251 | [5] 0.121 | [6] 0.3 | [7] -0.151 | [8] -0.084 | [9] 0.006 | [10] -0.071

MAP2K2 (UniProt P36507)
inactive: [1] -0.081 | [2] 0.007 | [3] -0.003 | [4] -0.154 | [5] -0.092 | [6] -0.018 | [7] 0.023 | [8] 0.098 | [9] 0.015 | [10] 0.017

JAK3 (UniProt P52333)
inactive: [1] -0.013 | [2] -0.056 | [3] -0.01 | [4] 0.082 | [5] -0.028 | [6] -0.02 | [7] -0.019 | [8] 0.044 | [9] 0.052 | [10] -0.061

LARP4B (UniProt Q92615)
inactive: [1] 0.022 | [2] -0.025 | [3] -0.055 | [4] -0.192 | [5] -0.072 | [6] -0.092 | [7] -0.052 | [8] -0.031 | [9] -0.008 | [10] -0.038

MAPK9 (UniProt P45984)
UniProt P45984, sequence (P45984 whole entry, looked up): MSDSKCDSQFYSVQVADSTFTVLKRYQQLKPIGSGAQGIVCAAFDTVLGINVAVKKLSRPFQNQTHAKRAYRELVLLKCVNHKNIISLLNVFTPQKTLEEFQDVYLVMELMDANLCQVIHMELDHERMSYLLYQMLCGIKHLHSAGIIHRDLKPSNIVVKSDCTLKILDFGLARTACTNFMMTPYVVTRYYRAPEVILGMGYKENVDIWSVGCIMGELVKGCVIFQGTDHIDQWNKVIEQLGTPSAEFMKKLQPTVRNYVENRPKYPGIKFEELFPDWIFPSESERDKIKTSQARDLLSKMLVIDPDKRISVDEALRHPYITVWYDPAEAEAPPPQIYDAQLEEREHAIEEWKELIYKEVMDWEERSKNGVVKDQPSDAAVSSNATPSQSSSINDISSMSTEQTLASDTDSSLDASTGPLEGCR
inactive: [1] -0.112 | [2] 0.003 | [3] -0.023 | [4] 0.047 | [5] -0.044 | [6] 0.134 | [7] 0.042 | [8] 0.04 | [9] 0.015 | [10] -0.059

LUC7L3 (UniProt O95232)
UniProt O95232, sequence (O95232 whole entry, looked up): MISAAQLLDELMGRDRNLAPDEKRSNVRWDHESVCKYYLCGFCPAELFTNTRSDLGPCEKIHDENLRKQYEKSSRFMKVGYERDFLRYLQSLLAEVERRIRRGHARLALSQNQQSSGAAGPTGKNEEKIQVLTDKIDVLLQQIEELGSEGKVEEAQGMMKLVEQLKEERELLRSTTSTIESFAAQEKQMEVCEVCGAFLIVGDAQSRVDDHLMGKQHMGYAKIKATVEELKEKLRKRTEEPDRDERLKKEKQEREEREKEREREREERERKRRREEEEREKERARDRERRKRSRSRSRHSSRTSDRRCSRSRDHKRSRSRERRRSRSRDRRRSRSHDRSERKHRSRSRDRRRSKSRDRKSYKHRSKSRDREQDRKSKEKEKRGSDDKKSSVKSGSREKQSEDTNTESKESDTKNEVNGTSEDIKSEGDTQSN
active: [4] -2.05
inactive: [1] 0.001 | [2] -0.001 | [3] 0.091 | [5] -0.037 | [6] 0.052 | [7] 0.007 | [8] -0.019 | [9] 0.036 | [10] 0.02

MAP3K7 (UniProt O43318)
UniProt O43318, sequence (O43318 whole entry, looked up): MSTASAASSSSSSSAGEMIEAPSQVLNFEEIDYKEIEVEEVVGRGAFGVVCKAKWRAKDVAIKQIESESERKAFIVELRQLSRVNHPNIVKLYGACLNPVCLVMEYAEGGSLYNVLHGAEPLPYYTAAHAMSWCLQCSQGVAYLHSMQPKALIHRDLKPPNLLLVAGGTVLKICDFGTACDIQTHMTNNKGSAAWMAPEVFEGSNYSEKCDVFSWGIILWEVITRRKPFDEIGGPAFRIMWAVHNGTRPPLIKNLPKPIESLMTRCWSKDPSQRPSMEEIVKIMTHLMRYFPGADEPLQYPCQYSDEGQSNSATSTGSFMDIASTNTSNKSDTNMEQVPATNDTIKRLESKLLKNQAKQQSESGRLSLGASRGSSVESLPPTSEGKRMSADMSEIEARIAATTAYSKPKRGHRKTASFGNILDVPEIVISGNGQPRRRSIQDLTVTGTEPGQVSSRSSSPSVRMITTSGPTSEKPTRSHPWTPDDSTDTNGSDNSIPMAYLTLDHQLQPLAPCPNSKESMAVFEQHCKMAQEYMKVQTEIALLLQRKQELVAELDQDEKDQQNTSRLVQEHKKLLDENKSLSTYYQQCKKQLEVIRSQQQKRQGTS
inactive: [1] 0.029 | [2] 0.085 | [3] -0.105 | [4] -0.028 | [5] -0.038 | [6] 0.059 | [7] -0.095 | [8] -0.026 | [9] -0.064 | [10] 0.046

LPIN3 isoform 2 (UniProt Q9BQK8)
UniProt Q9BQK8, sequence (Q9BQK8 whole entry, looked up): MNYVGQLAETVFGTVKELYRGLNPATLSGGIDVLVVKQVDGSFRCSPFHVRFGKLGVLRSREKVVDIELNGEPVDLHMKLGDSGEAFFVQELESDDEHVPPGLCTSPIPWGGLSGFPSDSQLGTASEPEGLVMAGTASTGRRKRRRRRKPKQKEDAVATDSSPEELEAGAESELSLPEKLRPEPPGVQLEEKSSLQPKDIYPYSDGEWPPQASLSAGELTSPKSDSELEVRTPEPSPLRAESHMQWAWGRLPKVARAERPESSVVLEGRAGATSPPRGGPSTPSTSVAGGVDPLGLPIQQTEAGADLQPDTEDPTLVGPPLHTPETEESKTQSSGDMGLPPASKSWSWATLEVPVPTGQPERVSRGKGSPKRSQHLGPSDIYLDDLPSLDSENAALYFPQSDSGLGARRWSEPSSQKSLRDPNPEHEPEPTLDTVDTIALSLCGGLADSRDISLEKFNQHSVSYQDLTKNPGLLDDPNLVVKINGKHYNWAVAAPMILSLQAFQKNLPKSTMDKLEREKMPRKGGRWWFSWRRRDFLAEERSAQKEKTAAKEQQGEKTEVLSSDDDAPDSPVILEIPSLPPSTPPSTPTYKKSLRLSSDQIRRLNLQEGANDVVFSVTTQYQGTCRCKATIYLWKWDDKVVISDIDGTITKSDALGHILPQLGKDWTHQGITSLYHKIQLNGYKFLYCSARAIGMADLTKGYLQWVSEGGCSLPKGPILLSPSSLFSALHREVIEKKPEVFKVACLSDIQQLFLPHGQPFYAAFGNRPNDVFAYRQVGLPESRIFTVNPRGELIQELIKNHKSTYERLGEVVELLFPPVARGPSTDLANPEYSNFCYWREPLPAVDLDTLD
inactive: [1] 0.006 | [2] 0.024 | [3] -0.005 | [4] -0.051 | [5] -0.128 | [6] 0.038 | [7] 0.06 | [8] 0.002 | [9] 0.008 | [10] 0.089

KCTD10 (UniProt Q9H3F6)
inactive: [1] -0.059 | [2] -0.036 | [3] 0.002 | [4] -0.088 | [5] 0.056 | [6] 0.074 | [7] 0.012 | [8] 0.153 | [9] 0.058 | [10] -0.009
